Drawing on PubChem BioAssay (NCATS), this text covers Potency and activity change, negative = cytotoxicity for 32 compounds.

SMILES strings stand for the structures. Inconclusive results are not listed. Where a call stands in place of a potency, no number is given. A number with no mark means an inactive call. Active and inactive are the calls of the source. Calls follow the shape of the dose curve; as a rule, active = well fitted cell-killing curve with a large enough effect; inconclusive = small, poorly fitted or top-dose-only effect, or effect the other way; inactive = flat fitted curve, though single readings scatter.
Potency is read from the fitted curve at half-maximal effect.

The subject of one experiment is PA-1. In words: Primary qHTS to identify gynecologic anti-cancer compounds using libraries of approved drugs and bioactive compounds (AID 1345084). Also: nearly all actives have a fitted effect of over 55% in size. The conditions noted are these: Gynecologic cancer cell panel viability, ATPlite luminescence, 48 h; series mostly up to 57.5 µM. Put shortly:
(§1)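 Cell viability after 48 h drug treatment, ATPlite luminescence readout; five doses.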
Background: Quantitative high-throughput screening tests each substance at several concentrations.
With `NC(=O)NC(=O)Cc1ccccc1`, the Potency entry was “inactive”. Regarding `NC(=O)NNc1ccccc1`, the Potency entry was “inactive”. `N[C@H](C(=O)O)c1ccc(O)cc1`: the Potency result was “inactive”. On the same count and under the same terms, under `Nc1ccc(S(=O)(=O)NC(=O)c2ccccc2)cc1` stands “inactive”.

On to `CCN(CC)CCNC(=O)c1c(C)[nH]c(/C=C2\C(=O)Nc3ccc(F)cc32)c1C`, for which the Potency was 10 µM (active).

As to `N[C@H]1C(O)O[C@H](CO)[C@@H](O)[C@@H]1O` (stereo partly drawn), the Potency entry was “inactive”. For `O=S(=O)(O)NC1CCCCC1`, the Potency result was “inactive”. Still for that read-out and setting: under `OC[C@H]1O[C@@H](O[C@@H]2[C@@H](CO)O[C@](O)(CO)[C@H]2O)[C@H](O)[C@@H](O)[C@H]1O` stands “inactive”. `CN(C)CCCO[C@@H]1[C@H]2OC(C)(C)O[C@H]2O[C@@H]1C(O)CO` (stereo partly drawn): the Potency result is “inactive”.

As to `C[C@@H]1CC[C@@]2(OC1)O[C@H]1C[C@H]3[C@@H]4CC[C@H]5C[C@@H](O)CC[C@]5(C)[C@H]4CC(=O)[C@]3(C)[C@H]1[C@@H]2C`, the activity change, negative = cytotoxicity was 9.38% [at 6.55 µM]. As for `CC1=C(CC(=O)O)c2cc(F)ccc2/C1=C\c1ccc(S(C)=O)cc1` (stereo not drawn), the Potency entry was “inactive”. Still for that read-out and setting: under `C[C@H]1O[C@@H](n2cc(F)c(=O)[nH]c2=O)[C@H](O)[C@@H]1O` stands “inactive”; under `Cc1cc(N)c2ccccc2[n+]1CCCCCCCCCC[n+]1c(C)cc(N)c2ccccc21`, 22.4 µM (active). Same read-out and setting: under `O=S(=O)(O)c1cc(I)c(O)c2ncccc12` stands “inactive”; under `CN1[C@@H]2CC(OC(=O)[C@H](CO)c3ccccc3)C[C@H]1[C@@H]1O[C@@H]12` (stereo partly drawn), “inactive”. Still for that read-out and setting: under `CC1(C)OC(=O)NC1=O` stands “inactive”; under `CCCCCCCCCCCCCCCCCCOCC(O)CO` (stereo not drawn), “inactive”. As for `CC(=O)CCC(=O)O`, the Potency result is “inactive”. `C=CCn1c(=O)n([C@@H]2O[C@H](CO)[C@@H](O)[C@H]2O)c2nc(N)[nH]c(=O)c21`: the Potency result is “inactive”. Still for that read-out and setting: under `CC(=O)c1ccc2c(c1)N(CCCN(C)C)c1ccccc1S2` stands “inactive”. Regarding `CC1(C)CO[C@@H](CC(=O)O)CN1`, the Potency result is “inactive”. In the case of `CC(=O)Oc1c(C)c(C)c2c(c1C)CC[C@@](C)(CCC[C@H](C)CCC[C@H](C)CCCC(C)C)O2`, the Potency entry is “inactive”.

On to `COc1ccc2cc1Oc1ccc(cc1)C[C@H]1c3c(cc4c(c3Oc3cc5c(cc3OC)CCN(C)[C@@H]5C2)OCO4)CCN1C`, for which the Potency is 28.2 µM (active). As for `C[C@H](N)[C@H](O)c1cccc(O)c1`, the Potency result is “inactive”. Same read-out and setting: under `COC(=O)C1=C(C)NC(C)=C(C(=O)OC)C1c1ccccc1[N+](=O)[O-]` stands “inactive”; under `Cc1cc(O)cc2c1O[C@](C)(CCC[C@H](C)CCC[C@H](C)CCCC(C)C)CC2`, “inactive”. Take `CCCCN(CCCC)CC(O)c1cc(Cl)cc2c1-c1ccc(Cl)cc1/C2=C/c1ccc(Cl)cc1` (stereo not drawn): the Potency result was “inactive”. Same read-out and setting: under `CC(=O)NC(Cc1ccccc1)C(=O)O` (stereo not drawn) stands “inactive”; under `CC(=O)OCC(=O)[C@@]1(O)CC[C@H]2[C@@H]3CCC4=CC(=O)CC[C@]4(C)[C@H]3C(=O)C[C@@]21C`, “inactive”; under `CC[C@@]1(c2ccccc2)NC(=O)N(C)C1=O`, “inactive”.

The next experiment deals with SKOV3. The description is as above. The conditions noted are these: Gynecologic cancer cell panel viability, ATPlite luminescence, 48 h; series mostly up to 57.5 µM. Put shortly:
as §1
On the technique in general: ATP-based viability assays read luminescence as a measure of living cells.
For `NC(=O)NC(=O)Cc1ccccc1`, the Potency result was “inactive”.

Consider `NC(=O)NNc1ccccc1`, for which the Potency entry is “inactive”. Still for that read-out and setting: under `N[C@H](C(=O)O)c1ccc(O)cc1` stands “inactive”. For `Nc1ccc(S(=O)(=O)NC(=O)c2ccccc2)cc1`, the Potency result was “inactive”.

For `CCN(CC)CCNC(=O)c1c(C)[nH]c(/C=C2\C(=O)Nc3ccc(F)cc32)c1C`, the Potency is 8.91 µM (active). On the same count and under the same terms, under `N[C@H]1C(O)O[C@H](CO)[C@@H](O)[C@@H]1O` (stereo partly drawn) stands “inactive”; under `O=S(=O)(O)NC1CCCCC1`, “inactive”. On to `OC[C@H]1O[C@@H](O[C@@H]2[C@@H](CO)O[C@](O)(CO)[C@H]2O)[C@H](O)[C@@H](O)[C@H]1O`, for which the Potency entry was “inactive”. As to `CN(C)CCCO[C@@H]1[C@H]2OC(C)(C)O[C@H]2O[C@@H]1C(O)CO` (stereo partly drawn), the Potency result was “inactive”. Regarding `C[C@@H]1CC[C@@]2(OC1)O[C@H]1C[C@H]3[C@@H]4CC[C@H]5C[C@@H](O)CC[C@]5(C)[C@H]4CC(=O)[C@]3(C)[C@H]1[C@@H]2C`, the activity change, negative = cytotoxicity was 8.75% [at 6.55 µM]. Consider `CNCCCC1c2ccccc2C=Cc2ccccc21`, for which the Potency entry is “inactive”.

With `CC1=C(CC(=O)O)c2cc(F)ccc2/C1=C\c1ccc(S(C)=O)cc1` (stereo not drawn), the Potency entry is “inactive”.

As for `C[C@H]1O[C@@H](n2cc(F)c(=O)[nH]c2=O)[C@H](O)[C@@H]1O`, the Potency result is “inactive”. On the same count and under the same terms, under `O=S(=O)(O)c1cc(I)c(O)c2ncccc12` stands “inactive”.

Regarding `CN1[C@@H]2CC(OC(=O)[C@H](CO)c3ccccc3)C[C@H]1[C@@H]1O[C@@H]12` (stereo partly drawn), the Potency result was “inactive”. Same read-out and setting: under `CC1(C)OC(=O)NC1=O` stands “inactive”. For the compound `CCCCCCCCCCCCCCCCCCOCC(O)CO` (stereo not drawn), the Potency entry was “inactive”. The same measure, in the same setting: under `CC(=O)CCC(=O)O` stands “inactive”. On the same count and under the same terms, under `C=CCn1c(=O)n([C@@H]2O[C@H](CO)[C@@H](O)[C@H]2O)c2nc(N)[nH]c(=O)c21` stands “inactive”; under `CC1(C)CO[C@@H](CC(=O)O)CN1`, “inactive”; under `CC(=O)Oc1c(C)c(C)c2c(c1C)CC[C@@](C)(CCC[C@H](C)CCC[C@H](C)CCCC(C)C)O2`, “inactive”. For `C[C@H](N)[C@H](O)c1cccc(O)c1`, the Potency result was “inactive”. Consider `COC(=O)C1=C(C)NC(C)=C(C(=O)OC)C1c1ccccc1[N+](=O)[O-]`, for which the Potency entry is “inactive”. For `Cc1cc(O)cc2c1O[C@](C)(CCC[C@H](C)CCC[C@H](C)CCCC(C)C)CC2`, the Potency result was “inactive”. Same read-out and setting: under `CC(=O)NC(Cc1ccccc1)C(=O)O` (stereo not drawn) stands “inactive”; under `CC(=O)OCC(=O)[C@@]1(O)CC[C@H]2[C@@H]3CCC4=CC(=O)CC[C@]4(C)[C@H]3C(=O)C[C@@]21C`, “inactive”. As to `CNCC(O)c1ccc(O)c(O)c1` (stereo not drawn), the Potency was 28.2 µM (active). On the same count and under the same terms, under `CC[C@@]1(c2ccccc2)NC(=O)N(C)C1=O` stands “inactive”.
